In article PMC7862700, “An all-to-all approach to the identification of sequence-specific readers for epigenetic DNA modifications on cytosine”:

How the values were obtained:
Test in all cases: DAPPL (digital affinity profiling via proximity ligation, sequencing); 10 mM Tris-HCl pH 7.5, 50 mM NaCl, 1 mM DTT, 4% glycerol, room temperature, 30 min; GST-TFs on glutathione beads, 16-mer random dsDNA library, 0.1% formaldehyde crosslink after washing; high values mean tight binding
[1] = biological target: T1, FEV (Homo sapiens, UniProt Q99581 1-238); conditions: protein: recombinant; tags: N-terminal GST; dsDNA, one strand shown
T1 sequence: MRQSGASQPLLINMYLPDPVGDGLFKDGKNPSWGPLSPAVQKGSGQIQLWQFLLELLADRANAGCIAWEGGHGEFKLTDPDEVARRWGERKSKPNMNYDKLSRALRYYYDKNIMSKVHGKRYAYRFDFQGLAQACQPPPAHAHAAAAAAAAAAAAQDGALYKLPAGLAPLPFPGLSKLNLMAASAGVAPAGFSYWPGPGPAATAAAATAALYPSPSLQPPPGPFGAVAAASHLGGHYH
Method in brief: (§1)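 Pools of DNA-barcoded human transcription factors, expressed in yeast as GST fusions on glutathione beads and combined with a tag-only sample, were incubated with 200 nmole of a 16-mer random double-stranded DNA library. Incubation took 30 min at room temperature in Tris/NaCl/DTT/glycerol buffer and was followed by washing, 0.1% formaldehyde crosslinking, proximity ligation (BsaI/T4 ligase, 1 h, 37 °C), PCR amplification and sequencing on an Illumina NextSeq500. Binding signal is the ratio of a hexamer's read frequency for a factor to its frequency for the tag-only sample.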

[2] = biological target: ETV5 (Homo sapiens, UniProt P41161 1-510); conditions: protein: recombinant; tags: N-terminal GST; dsDNA, one strand shown
ETV5, sequence (P41161 whole entry): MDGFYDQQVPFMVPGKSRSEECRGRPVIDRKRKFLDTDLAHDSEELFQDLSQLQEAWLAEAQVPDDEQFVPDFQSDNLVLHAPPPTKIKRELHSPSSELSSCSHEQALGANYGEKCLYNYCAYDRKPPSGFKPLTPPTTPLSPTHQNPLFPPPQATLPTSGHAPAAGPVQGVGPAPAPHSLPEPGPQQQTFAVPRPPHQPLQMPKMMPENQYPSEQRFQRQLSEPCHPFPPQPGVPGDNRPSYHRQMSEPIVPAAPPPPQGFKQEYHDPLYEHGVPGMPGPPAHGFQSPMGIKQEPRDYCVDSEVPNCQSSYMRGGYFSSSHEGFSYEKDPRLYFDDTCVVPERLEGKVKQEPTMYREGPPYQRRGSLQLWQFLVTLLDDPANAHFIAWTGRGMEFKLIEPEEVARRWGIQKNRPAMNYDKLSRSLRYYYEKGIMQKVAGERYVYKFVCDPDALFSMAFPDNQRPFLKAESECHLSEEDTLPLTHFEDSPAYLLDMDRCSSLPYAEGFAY
Method in brief: as §1

[3] = biological target: HSF1 (Homo sapiens, UniProt Q00613 1-529); conditions: protein: recombinant; tags: N-terminal GST; chain copies: 3; dsDNA, one strand shown
HSF1, sequence (Q00613 whole entry): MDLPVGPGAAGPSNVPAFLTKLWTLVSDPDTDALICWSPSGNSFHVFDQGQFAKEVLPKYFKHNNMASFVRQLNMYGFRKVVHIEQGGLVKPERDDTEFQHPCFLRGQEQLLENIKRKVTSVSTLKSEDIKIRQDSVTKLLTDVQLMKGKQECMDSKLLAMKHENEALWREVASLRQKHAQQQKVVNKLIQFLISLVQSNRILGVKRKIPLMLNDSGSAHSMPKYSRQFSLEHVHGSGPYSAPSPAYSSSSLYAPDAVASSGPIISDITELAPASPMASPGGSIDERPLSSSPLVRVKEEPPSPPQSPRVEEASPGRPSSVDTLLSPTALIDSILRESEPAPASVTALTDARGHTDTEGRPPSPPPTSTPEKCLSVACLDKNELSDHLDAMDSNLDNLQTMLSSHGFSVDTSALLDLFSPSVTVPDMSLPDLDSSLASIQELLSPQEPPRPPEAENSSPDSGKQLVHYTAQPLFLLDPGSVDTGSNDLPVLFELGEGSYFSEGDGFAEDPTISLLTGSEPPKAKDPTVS
Method in brief: as §1

[4] = biological target: T2, SPIC (Homo sapiens, UniProt Q8N5J4 1-248); conditions: protein: recombinant; tags: N-terminal GST; dsDNA, one strand shown
T2 sequence: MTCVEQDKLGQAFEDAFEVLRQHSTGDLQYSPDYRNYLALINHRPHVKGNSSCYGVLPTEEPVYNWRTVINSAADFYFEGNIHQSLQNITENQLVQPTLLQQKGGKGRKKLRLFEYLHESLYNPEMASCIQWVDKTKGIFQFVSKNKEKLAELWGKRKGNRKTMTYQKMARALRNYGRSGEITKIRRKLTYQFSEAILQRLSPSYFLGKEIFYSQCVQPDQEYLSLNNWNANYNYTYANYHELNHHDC
Method in brief: as §1

[5] = biological target: ELF4 (Homo sapiens, UniProt Q99607 1-663); conditions: protein: recombinant; tags: N-terminal GST; dsDNA, one strand shown
ELF4, sequence (Q99607 whole entry): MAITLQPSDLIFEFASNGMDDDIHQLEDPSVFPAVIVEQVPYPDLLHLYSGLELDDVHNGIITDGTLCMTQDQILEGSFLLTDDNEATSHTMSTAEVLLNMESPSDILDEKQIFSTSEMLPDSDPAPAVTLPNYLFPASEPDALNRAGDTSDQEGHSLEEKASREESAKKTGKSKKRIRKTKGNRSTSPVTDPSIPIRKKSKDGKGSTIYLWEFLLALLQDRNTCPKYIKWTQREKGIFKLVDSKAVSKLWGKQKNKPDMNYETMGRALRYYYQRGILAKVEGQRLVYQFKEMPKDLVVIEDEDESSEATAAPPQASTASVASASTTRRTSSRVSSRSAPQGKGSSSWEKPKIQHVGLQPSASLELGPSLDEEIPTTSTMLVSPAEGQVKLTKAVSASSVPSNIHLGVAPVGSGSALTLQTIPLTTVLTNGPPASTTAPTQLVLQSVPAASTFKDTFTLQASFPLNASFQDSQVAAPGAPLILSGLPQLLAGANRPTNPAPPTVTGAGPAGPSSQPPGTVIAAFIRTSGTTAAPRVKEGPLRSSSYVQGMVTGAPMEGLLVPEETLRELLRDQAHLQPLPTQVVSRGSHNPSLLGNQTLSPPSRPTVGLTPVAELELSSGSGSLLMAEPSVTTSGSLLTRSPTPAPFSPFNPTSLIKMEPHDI
Method in brief: as §1

[6] = biological target: T3, ELK4 (Homo sapiens, UniProt P28324-2 1-405); conditions: protein: recombinant; tags: N-terminal GST; dsDNA, one strand shown
T3 sequence: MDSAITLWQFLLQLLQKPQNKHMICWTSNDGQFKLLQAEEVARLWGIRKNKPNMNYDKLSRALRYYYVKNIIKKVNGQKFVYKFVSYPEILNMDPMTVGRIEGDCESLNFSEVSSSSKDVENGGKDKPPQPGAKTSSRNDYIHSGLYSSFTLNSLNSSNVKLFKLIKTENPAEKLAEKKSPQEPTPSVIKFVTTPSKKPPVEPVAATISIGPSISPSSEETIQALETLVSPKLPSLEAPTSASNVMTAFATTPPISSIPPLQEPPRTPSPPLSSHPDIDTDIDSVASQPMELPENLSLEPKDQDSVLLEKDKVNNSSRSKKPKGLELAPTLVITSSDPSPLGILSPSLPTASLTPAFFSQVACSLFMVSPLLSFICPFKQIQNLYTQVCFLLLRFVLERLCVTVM
Method in brief: as §1

[7] = biological target: T4, ETV2 (Homo sapiens, UniProt O00321 1-342); conditions: protein: recombinant; tags: N-terminal GST; dsDNA, one strand shown
T4 sequence: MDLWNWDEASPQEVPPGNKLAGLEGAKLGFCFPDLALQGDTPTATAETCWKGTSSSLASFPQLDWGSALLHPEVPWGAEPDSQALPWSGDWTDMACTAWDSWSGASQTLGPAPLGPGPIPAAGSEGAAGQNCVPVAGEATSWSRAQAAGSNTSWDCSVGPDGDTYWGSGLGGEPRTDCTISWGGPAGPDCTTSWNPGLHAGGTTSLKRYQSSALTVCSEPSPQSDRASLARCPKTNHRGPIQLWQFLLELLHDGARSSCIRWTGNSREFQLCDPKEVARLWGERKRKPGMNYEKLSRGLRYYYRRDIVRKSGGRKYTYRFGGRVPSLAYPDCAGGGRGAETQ
Method in brief: as §1

[8] = biological target: T5, ELF3 (Homo sapiens, UniProt P78545 1-371); conditions: protein: recombinant; tags: N-terminal GST; dsDNA, one strand shown
T5 sequence: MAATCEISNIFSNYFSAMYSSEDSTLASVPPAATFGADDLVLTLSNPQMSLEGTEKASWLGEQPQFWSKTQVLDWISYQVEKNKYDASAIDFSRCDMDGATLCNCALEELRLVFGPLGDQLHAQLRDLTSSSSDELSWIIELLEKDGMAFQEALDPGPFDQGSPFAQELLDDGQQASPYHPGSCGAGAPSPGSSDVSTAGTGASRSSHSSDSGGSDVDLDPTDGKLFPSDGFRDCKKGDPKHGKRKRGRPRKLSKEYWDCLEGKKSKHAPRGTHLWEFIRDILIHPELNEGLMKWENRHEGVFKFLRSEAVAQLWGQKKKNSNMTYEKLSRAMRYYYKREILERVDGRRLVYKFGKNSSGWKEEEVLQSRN
Method in brief: as §1

[9] = biological target: CRX (Homo sapiens, UniProt O43186 1-299); conditions: protein: recombinant; tags: N-terminal GST; dsDNA, one strand shown
CRX, sequence (O43186 whole entry): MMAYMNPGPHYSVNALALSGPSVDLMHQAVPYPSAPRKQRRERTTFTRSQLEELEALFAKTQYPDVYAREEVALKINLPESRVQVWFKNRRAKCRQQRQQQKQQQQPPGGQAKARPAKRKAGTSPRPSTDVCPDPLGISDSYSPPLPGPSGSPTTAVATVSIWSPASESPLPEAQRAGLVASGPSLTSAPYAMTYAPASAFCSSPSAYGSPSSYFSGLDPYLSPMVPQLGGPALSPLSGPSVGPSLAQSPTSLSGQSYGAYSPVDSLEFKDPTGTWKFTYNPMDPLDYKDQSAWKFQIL
Method in brief: as §1

[10] = biological target: ETV1 (Homo sapiens, UniProt P50549 1-477); conditions: protein: recombinant; tags: N-terminal GST; dsDNA, one strand shown
ETV1, sequence (P50549 whole entry): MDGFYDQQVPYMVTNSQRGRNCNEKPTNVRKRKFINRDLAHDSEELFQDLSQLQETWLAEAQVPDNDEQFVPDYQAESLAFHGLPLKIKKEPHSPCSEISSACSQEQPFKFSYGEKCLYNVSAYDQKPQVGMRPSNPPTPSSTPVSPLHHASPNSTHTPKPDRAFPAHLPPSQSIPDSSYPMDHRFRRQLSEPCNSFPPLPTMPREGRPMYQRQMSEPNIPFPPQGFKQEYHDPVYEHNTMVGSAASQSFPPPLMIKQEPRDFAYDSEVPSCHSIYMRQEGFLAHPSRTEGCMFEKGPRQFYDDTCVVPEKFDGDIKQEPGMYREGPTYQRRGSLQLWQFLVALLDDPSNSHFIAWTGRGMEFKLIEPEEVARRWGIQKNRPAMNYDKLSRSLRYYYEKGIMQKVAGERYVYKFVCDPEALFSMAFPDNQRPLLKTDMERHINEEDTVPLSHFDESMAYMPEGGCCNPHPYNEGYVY
Method in brief: as §1

| Sequence | binding signal [1] | binding signal [2] | binding signal [3] | binding signal [4] | binding signal [5] | binding signal [6] | binding signal [7] | binding signal [8] | binding signal [9] | binding signal [10] |
| --- | --- | --- | --- | --- | --- | --- | --- | --- | --- | --- |
| AATGGC | 1.52 fold enrichment (6-mer frequency, TF over GST control) | 1.42 fold enrichment (6-mer frequency, TF over GST control) | 1.28 fold enrichment (6-mer frequency, TF over GST control) | 1.61 fold enrichment (6-mer frequency, TF over GST control) | 1.29 fold enrichment (6-mer frequency, TF over GST control) | 1.52 fold enrichment (6-mer frequency, TF over GST control) | 1.26 fold enrichment (6-mer frequency, TF over GST control) | 1.55 fold enrichment (6-mer frequency, TF over GST control) | 1.26 fold enrichment (6-mer frequency, TF over GST control) | 1.44 fold enrichment (6-mer frequency, TF over GST control) |
| AGCTTT | 1.08 fold enrichment (6-mer frequency, TF over GST control) | 1.18 fold enrichment (6-mer frequency, TF over GST control) | 1.43 fold enrichment (6-mer frequency, TF over GST control) | 1.03 fold enrichment (6-mer frequency, TF over GST control) | 1.15 fold enrichment (6-mer frequency, TF over GST control) | 1.28 fold enrichment (6-mer frequency, TF over GST control) | 1.23 fold enrichment (6-mer frequency, TF over GST control) | 1.45 fold enrichment (6-mer frequency, TF over GST control) | 1.81 fold enrichment (6-mer frequency, TF over GST control) | 1.1 fold enrichment (6-mer frequency, TF over GST control) |
| TTGAAT | 1.03 fold enrichment (6-mer frequency, TF over GST control) | 1.07 fold enrichment (6-mer frequency, TF over GST control) | 1.09 fold enrichment (6-mer frequency, TF over GST control) | 1.16 fold enrichment (6-mer frequency, TF over GST control) | 1.12 fold enrichment (6-mer frequency, TF over GST control) | 1.05 fold enrichment (6-mer frequency, TF over GST control) | 1.04 fold enrichment (6-mer frequency, TF over GST control) | 1.1 fold enrichment (6-mer frequency, TF over GST control) | 1.17 fold enrichment (6-mer frequency, TF over GST control) | 1.11 fold enrichment (6-mer frequency, TF over GST control) |
| CTCATG | 1.27 fold enrichment (6-mer frequency, TF over GST control) | 1.28 fold enrichment (6-mer frequency, TF over GST control) | 1.04 fold enrichment (6-mer frequency, TF over GST control) | 1.35 fold enrichment (6-mer frequency, TF over GST control) | 1.19 fold enrichment (6-mer frequency, TF over GST control) | 1.28 fold enrichment (6-mer frequency, TF over GST control) | 1.24 fold enrichment (6-mer frequency, TF over GST control) | 1.2 fold enrichment (6-mer frequency, TF over GST control) | 1.05 fold enrichment (6-mer frequency, TF over GST control) | 1.29 fold enrichment (6-mer frequency, TF over GST control) |
| ATGAGC | 1.24 fold enrichment (6-mer frequency, TF over GST control) | 1.23 fold enrichment (6-mer frequency, TF over GST control) | 1.13 fold enrichment (6-mer frequency, TF over GST control) | 1.29 fold enrichment (6-mer frequency, TF over GST control) | 1.29 fold enrichment (6-mer frequency, TF over GST control) | 1.26 fold enrichment (6-mer frequency, TF over GST control) | 1.3 fold enrichment (6-mer frequency, TF over GST control) | 1.35 fold enrichment (6-mer frequency, TF over GST control) | 1.31 fold enrichment (6-mer frequency, TF over GST control) | 1.14 fold enrichment (6-mer frequency, TF over GST control) |
| ATACAC | 1.24 fold enrichment (6-mer frequency, TF over GST control) | 1.22 fold enrichment (6-mer frequency, TF over GST control) | 1.01 fold enrichment (6-mer frequency, TF over GST control) | 1.22 fold enrichment (6-mer frequency, TF over GST control) | 1.24 fold enrichment (6-mer frequency, TF over GST control) | 1.25 fold enrichment (6-mer frequency, TF over GST control) | 1.24 fold enrichment (6-mer frequency, TF over GST control) | 1.16 fold enrichment (6-mer frequency, TF over GST control) | 1.04 fold enrichment (6-mer frequency, TF over GST control) | 1.31 fold enrichment (6-mer frequency, TF over GST control) |
| TTCCTA | 1.62 fold enrichment (6-mer frequency, TF over GST control) | 1.79 fold enrichment (6-mer frequency, TF over GST control) | 1.59 fold enrichment (6-mer frequency, TF over GST control) | 1.67 fold enrichment (6-mer frequency, TF over GST control) | 1.57 fold enrichment (6-mer frequency, TF over GST control) | 1.52 fold enrichment (6-mer frequency, TF over GST control) | 1.77 fold enrichment (6-mer frequency, TF over GST control) | 1.84 fold enrichment (6-mer frequency, TF over GST control) | 1.47 fold enrichment (6-mer frequency, TF over GST control) | 1.72 fold enrichment (6-mer frequency, TF over GST control) |
| GATGTA | 1.4 fold enrichment (6-mer frequency, TF over GST control) | 1.37 fold enrichment (6-mer frequency, TF over GST control) | 1.01 fold enrichment (6-mer frequency, TF over GST control) | 1.12 fold enrichment (6-mer frequency, TF over GST control) | 1.33 fold enrichment (6-mer frequency, TF over GST control) | 1.28 fold enrichment (6-mer frequency, TF over GST control) | 1.18 fold enrichment (6-mer frequency, TF over GST control) | 1.53 fold enrichment (6-mer frequency, TF over GST control) | 1.06 fold enrichment (6-mer frequency, TF over GST control) | 1.33 fold enrichment (6-mer frequency, TF over GST control) |
